Experimental data from PubChem BioAssay (NCATS).
Values joined by “and” are separate entries in the source; they are usually repeats but may differ in a detail not shown here. Equal values may be shown once. Inconclusive results are not listed. Entries that show only a call come without a potency. Some compounds were tested as several samples or in several runs, with calls that do not always agree. Active and inactive are the calls of the source. Unless noted, the call rests on the fitted dose curve; in most records, active means well fitted curve in the direction sought with a large enough effect; inconclusive means small, poorly fitted or top-dose-only effect, or another doubt; inactive means no such curve, though single readings can be large; an effect the other way counts as inactive or inconclusive.

How the values were obtained:
[1] = S16 Schwann cell PMP22 intronic element beta-lactamase assay (AID 624044; calls by dose curve; further: nearly all actives have a fitted effect of over 15% in size)
Outline: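 Rat S16 Schwann cells with beta-Lac driven by a PMP22 intronic element, compound-treated 24 h at 37 °C. LiveBLAzer FRET B/G read: 460 nm normalized to potassium clavulanate vs DMSO; 535 nm FRET as viability; concentration-effect curves classified.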

[2] = biological target: Voltage-gated inwardly rectifying potassium channel KCNH2 (Homo sapiens) (UniProt Q12809); assay: qHTS Assay for Small Molecule Inhibitors of the Human hERG Channel Activity (AID 588834);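 further: lower thallium flux fluorescence means stronger hERG block; nearly all actives have a fitted effect of over 50% in size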; further: potency means the concentration at half of the fitted maximal effect
Voltage-gated inwardly rectifying potassium channel KCNH2 (Homo sapiens), sequence (Q12809 whole entry, looked up): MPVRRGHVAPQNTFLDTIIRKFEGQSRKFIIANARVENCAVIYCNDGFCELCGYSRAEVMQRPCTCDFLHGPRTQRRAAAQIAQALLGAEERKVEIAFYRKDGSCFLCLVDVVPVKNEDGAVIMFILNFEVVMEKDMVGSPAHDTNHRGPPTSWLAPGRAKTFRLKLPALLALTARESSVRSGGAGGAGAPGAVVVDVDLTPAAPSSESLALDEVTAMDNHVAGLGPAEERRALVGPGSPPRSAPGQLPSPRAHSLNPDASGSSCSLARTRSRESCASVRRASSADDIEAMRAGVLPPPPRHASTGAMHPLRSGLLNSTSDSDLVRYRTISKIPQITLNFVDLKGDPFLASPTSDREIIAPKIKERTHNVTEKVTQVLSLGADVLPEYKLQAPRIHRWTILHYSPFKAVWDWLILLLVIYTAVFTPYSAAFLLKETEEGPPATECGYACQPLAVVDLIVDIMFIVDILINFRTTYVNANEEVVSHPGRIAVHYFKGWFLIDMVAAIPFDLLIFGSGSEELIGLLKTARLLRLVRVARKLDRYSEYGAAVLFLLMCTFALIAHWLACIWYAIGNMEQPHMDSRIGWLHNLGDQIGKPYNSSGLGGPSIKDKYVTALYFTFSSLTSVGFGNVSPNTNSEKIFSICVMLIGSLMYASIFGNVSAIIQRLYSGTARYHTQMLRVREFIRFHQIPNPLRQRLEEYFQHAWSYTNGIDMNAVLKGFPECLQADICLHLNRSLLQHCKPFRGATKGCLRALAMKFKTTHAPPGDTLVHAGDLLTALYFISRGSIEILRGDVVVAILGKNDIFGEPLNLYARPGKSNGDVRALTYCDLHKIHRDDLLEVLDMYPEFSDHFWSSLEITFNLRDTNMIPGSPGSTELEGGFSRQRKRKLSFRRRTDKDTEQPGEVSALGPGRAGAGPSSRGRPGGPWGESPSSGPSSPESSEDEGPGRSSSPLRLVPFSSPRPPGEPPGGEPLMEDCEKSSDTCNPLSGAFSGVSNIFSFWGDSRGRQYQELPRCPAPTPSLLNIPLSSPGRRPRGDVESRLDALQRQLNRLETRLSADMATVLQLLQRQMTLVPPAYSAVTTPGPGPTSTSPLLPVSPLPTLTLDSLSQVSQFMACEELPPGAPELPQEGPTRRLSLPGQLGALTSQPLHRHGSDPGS
Outline: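 Measured: FluxOR fluorescence after thallium stimulation in U2OS cells transduced with hERG by baculovirus. Compounds pre-incubated around 10 min; medium Opti-MEM with 2% FCS. AC50 from Hill equation.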

[3] = biological target: Luciferin 4-monooxygenase (Photinus pyralis) (UniProt P08659); assay: Biochemical firefly luciferase enzyme assay for NPC (AID 624030);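 further: purified P. pyralis luciferase at 10 nM with luciferin and ATP substrate; series mostly up to about 59 µM; nearly all actives have a fitted effect of over 70% in size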
Luciferin 4-monooxygenase (Photinus pyralis), sequence (P08659 whole entry, looked up): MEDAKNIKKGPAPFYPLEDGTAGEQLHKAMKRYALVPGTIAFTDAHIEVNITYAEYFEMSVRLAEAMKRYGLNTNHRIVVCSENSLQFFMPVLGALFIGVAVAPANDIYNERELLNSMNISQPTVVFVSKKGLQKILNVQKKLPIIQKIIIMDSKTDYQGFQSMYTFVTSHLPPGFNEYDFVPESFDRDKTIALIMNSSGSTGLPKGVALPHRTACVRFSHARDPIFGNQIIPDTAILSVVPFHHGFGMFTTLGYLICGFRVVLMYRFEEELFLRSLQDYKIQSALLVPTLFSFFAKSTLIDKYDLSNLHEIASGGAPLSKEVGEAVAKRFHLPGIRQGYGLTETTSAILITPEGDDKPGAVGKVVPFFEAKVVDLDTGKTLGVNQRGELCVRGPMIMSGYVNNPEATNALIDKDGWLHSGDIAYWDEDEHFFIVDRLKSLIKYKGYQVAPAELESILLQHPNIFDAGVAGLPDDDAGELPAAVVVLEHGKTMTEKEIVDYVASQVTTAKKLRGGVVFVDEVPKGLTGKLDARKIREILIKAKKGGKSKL
Outline: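 Purified P. pyralis luciferase at 10 nM in 50 mM Tris Acetate (final), luminescence read within 5 minutes of enzyme addition to compounds. Activity normalised to PTC124 versus DMSO; concentration-response curves classed by r2, magnitude and activity.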

[4] = S16 Schwann cell viability assay (CellTiter-Glo assay) (AID 624031);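 further: native untransfected S16 rat Schwann cells; cellular ATP luminescence as a viability measure; series mostly up to about 58 µM; nearly all actives have a fitted effect of over 70% in size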
Outline: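 Following overnight culture in 10% FBS DMEM, parental S16 rat Schwann cells are dosed for 24 h at 37 °C. Viability is read as CellTiter-Glo luminescence and expressed as % activity relative to DMSO (0%) and no-cell wells.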

[5] = S16 Schwann cell PMP22 intronic element firefly luciferase assay (AID 624032); further: nearly all actives have a fitted effect of over 30% in size; further: potency means the concentration at half of the fitted maximal effect
Outline: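 Rat S16 Schwann cells stably carrying firefly luciferase driven by a PMP22 intronic element, in 10% FBS, treated 24 h at 37 C. ONE-Glo luminescence normalized to PTC124 control and DMSO (0%); curves classed by r2, magnitude and activity.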

[6] = qHTS assay for small molecule agonists of the antioxidant response element (ARE) signaling pathway (AID 651741; active means well fitted activation curve with a large enough effect in the signal ratio; the % refers to the signal ratio; further: potency means the concentration at half of the fitted maximal effect)
Outline: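 CellSensor ARE-bla HepG2 cells (2,000/well) carrying ARE-driven beta-lactamase, exposed 16 h at 37 C. LiveBLAzer B/G FRET substrate added for 2 h at room temperature; fluorescence intensity read.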

[7] = qHTS assay for small molecule activators of the p53 signaling pathway (AID 651743; active means well fitted activation curve with a large enough effect in the signal ratio, not every such curve was filed as active; the % refers to the signal ratio; further: series mostly up to about 92 µM); conditions: HCT-116 p53RE-bla, beta-lactamase FRET ratio, 16 h; activation: stronger effect = higher value
Outline: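 p53RE-bla HCT-116 cells carrying a beta-lactamase reporter under p53 response elements were exposed to compounds for 16 hours at 37 C. Reporter activity read as fluorescence after 2 hours at room temperature with LiveBLAzer B/G FRET substrate.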

[8] = qHTS assay for small molecule activators of the nuclear factor-kappa B (NF-kB) signaling pathway (AID 651749; active means well fitted activation curve with a large enough effect in the signal ratio; the % refers to the signal ratio; further: series mostly up to about 77 µM); conditions: NF-kB-bla ME-180 cells, beta-lactamase FRET ratio, 16 h; stronger effect = higher value
Outline: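 NF-kB-bla ME-180 cells carrying a beta-lactamase reporter under an NF-kB response element, 2,000 cells/well, exposed to compound for 16 hr at 37C; FRET-based beta-lactamase fluorescence read-out of pathway activation.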

[9] = biological target: Glutaminase kidney isoform, mitochondrial (Homo sapiens) (UniProt O94925); assay: qHTS for Inhibitors of Glutaminase (GLS): LOPAC Validation (AID 624146);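 further: glutamate product detected by oxidase and peroxidase coupled Amplex red fluorescence gain; series mostly up to about 46 µM; nearly all actives have a fitted effect of over 60% in size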
Glutaminase kidney isoform, mitochondrial (Homo sapiens), sequence (O94925 whole entry, looked up, canonical isoform): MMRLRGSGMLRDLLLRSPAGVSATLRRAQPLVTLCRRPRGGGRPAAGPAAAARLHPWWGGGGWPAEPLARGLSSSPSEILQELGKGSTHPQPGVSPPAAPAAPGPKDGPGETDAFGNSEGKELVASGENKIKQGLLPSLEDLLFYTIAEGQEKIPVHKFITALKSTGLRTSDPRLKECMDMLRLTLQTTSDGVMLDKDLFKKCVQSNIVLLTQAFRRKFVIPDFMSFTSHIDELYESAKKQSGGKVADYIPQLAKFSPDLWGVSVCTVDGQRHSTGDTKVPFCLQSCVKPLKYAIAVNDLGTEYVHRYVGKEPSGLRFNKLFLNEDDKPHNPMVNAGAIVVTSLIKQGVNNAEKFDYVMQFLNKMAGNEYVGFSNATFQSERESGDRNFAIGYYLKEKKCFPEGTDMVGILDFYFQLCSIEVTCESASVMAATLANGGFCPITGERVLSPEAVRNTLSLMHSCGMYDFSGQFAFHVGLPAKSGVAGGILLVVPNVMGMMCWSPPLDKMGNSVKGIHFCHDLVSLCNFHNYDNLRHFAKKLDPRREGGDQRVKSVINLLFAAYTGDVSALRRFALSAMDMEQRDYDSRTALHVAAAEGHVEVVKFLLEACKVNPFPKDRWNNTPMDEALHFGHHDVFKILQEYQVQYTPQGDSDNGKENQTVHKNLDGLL
Outline: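 hKGA; 45 mM KH2PO4 pH 8.2 + 0.02% Tween-20; cpd via pin tool; 1 mM Gln soln; GluOx/HRP/Amplex Red; RT 30 min; fluor. t0 & final.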

[10] = qHTS of Trypanosoma Brucei Inhibitors: LOPAC Validation (AID 624147)
Outline: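 Glycolytic pyruvate kinase of T. brucei was incubated with substrate, test compound and 130 uM ADP for 45 minutes at room temperature. Luminescent Kinase-Glo Plus signal was measured after 10 minutes.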

[11] = biological target: Glucagon-like peptide 1 receptor (Homo sapiens) (UniProt P43220); assay: qHTS of GLP-1 Receptor Agonists: LOPAC Validation (AID 624148);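 further: higher luminescence signal means agonism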
Glucagon-like peptide 1 receptor (Homo sapiens), sequence (P43220 whole entry, looked up): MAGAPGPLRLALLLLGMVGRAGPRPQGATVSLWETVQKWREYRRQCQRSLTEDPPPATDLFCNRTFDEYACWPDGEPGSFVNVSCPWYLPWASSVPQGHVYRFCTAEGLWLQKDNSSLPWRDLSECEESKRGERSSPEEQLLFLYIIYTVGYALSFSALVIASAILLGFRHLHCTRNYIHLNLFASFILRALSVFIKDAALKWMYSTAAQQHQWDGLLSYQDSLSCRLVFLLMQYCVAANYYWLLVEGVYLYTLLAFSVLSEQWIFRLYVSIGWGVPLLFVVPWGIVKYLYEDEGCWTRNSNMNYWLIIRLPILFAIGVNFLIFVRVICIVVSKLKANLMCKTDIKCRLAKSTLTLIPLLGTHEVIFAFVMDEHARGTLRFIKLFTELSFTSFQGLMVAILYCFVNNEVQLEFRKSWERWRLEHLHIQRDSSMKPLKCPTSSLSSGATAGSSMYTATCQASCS
Outline: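 HEK293 cells stably co-expressing GLP-1R and a cAMP-responsive luciferase reporter, plated 12 hours before compound, then incubated 4-6 hr at 37 deg C. Luminescence read 12 min after detection reagent.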

[12] = qHTS of Nrf2 Activators: LOPAC Validation (AID 624149)
Outline: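 Luminescence read-out of ARE-luciferase activation: AREc32_Fluc cells treated with compounds for 24 hr at 37 deg C, then lysed with Steady-Glo for 30 min at room temperature before reading.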

[13] = HTS Assay for Allosteric Antagonists of the Human D2 Dopamine Receptor: Hit Validation in HTRF (AID 624455);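 further: stable D1 dopamine receptor cell line scored for blocking the D1 response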
Outline: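 First, antagonism was screened by calcium flux in a force-coupled, inducible Hek293 Trex D2 line challenged with EC80 dopamine. Hits then went into an HTRF assay in cells stably expressing D1, testing inhibition of the D1 response.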

SMILES | Potency [1] | Potency [2] | Potency [3] | Potency [4] | Potency [5] | Potency [6] | activation [7] | activation [8] | Potency [9] | outcome [10] | outcome [11] | outcome [12] | Potency [13]
CC(C)CC(N(C)C)C1(c2ccc(Cl)cc2)CCC1 (stereo not given) | inactive |  |  |  |  |  |  |  |  |  |  |  | 
O=[N+]([O-])c1cc([As](=O)(O)O)ccc1O | inactive | inactive | inactive | inactive | inactive |  |  |  |  |  |  |  | 
CCOP(=S)(OCC)Oc1cc(C)nc(C(C)C)n1 | inactive | inactive | inactive | inactive | inactive | inactive | -0.592% (inactive) and 3.54% (inactive) | -0.534% (inactive) and -0.189% (inactive) |  |  |  |  | 
c1ccc(C2CC2)c(OCC2=NCCN2)c1 |  | inactive | inactive | inactive | inactive |  |  |  | inactive | inactive | inactive | inactive | inactive
NN=C(N)N |  | inactive | inactive | inactive | inactive |  |  |  | inactive | inactive | inactive | inactive | inactive
CCN(CC)CCN1C(=O)CN=C(c2ccccc2F)c2cc(Cl)ccc21 | inactive | 3.98 µM (active) | inactive | inactive | inactive |  |  |  |  |  |  |  | 
NCC(O)c1ccc(O)cc1 (stereo not given) |  | inactive | inactive | inactive | 16.1 µM (active) | inactive | -5.43% (inactive) | -2.66% (inactive) | inactive | inactive | inactive | inactive | 
NCC(CC(=O)O)c1ccc(Cl)cc1 (stereo not given) |  | inactive | inactive | inactive | inactive |  |  |  | inactive | inactive | inactive | inactive | inactive
CC[C@@H](CO)NC(=O)[C@@H]1C=C2c3cccc4c3c(cn4C)C[C@H]2N(C)C1 | inactive | inactive | inactive | inactive | inactive |  |  |  |  |  | inactive | inactive | 
COc1ccccc1N1CCNCC1 | inactive | inactive | inactive | inactive | inactive |  |  |  | inactive | inactive | inactive | inactive | inactive
Cc1cccc(C)c1NC1=NCCCS1 | inactive | inactive | inactive | inactive | inactive |  |  |  | inactive | inactive | inactive | inactive | inactive
Cc1ccc(-c2nc3ccc(C)cn3c2CC(=O)N(C)C)cc1 | inactive | inactive | inactive | inactive | inactive |  |  |  |  |  |  |  | 
CCC1(C2=NCCN2)Cc2ccccc2O1 (stereo not given) |  | inactive | inactive | inactive | inactive |  |  |  |  | inactive | inactive | inactive | inactive
CC(=O)[C@H]1CC[C@H]2[C@@H]3CC[C@H]4C[C@](C)(O)CC[C@]4(C)[C@H]3CC[C@]12C | inactive | inactive | inactive | inactive | inactive |  |  |  | inactive | inactive | inactive | inactive | inactive
Cc1ccc(S(=O)(=O)N[C@@H](CCCCN)C(=O)CCl)cc1 | inactive | inactive | inactive | inactive | inactive |  |  |  |  | inactive | inactive | inactive | inactive
CC(C)(C)CC(C)(C)c1ccc(O)cc1 | inactive | inactive | inactive | inactive | inactive |  | 1.12% (inactive) |  |  |  |  |  | 
Cc1ncc(CNC(=O)N(CCCl)N=O)c(N)n1 | inactive | inactive | inactive | inactive | inactive |  |  |  | inactive | inactive | inactive | inactive | inactive
Oc1ccccc1-c1ccccc1 |  | inactive | inactive | inactive | inactive | 54.5 µM (active) and 398 µM (active) and 30.6 µM (active) | -2.94% (inactive) and -3.63% (inactive) and -0.39% (inactive) |  |  |  |  |  | 
O=P1(NCCCl)OCCCN1CCCl (stereo not given) | inactive | inactive | inactive | inactive | inactive |  |  |  |  |  |  |  | 
Oc1cc(Cl)ccc1Oc1ccc(Cl)cc1Cl | inactive | inactive | inactive | inactive | inactive | 54.5 µM (active) |  | 2.77% (inactive) |  |  |  |  | 
c1ccc2c(c1)Nc1ccccc1S2 | inactive | 7.08 µM (active) and 12.6 µM (active) | inactive | inactive | inactive | 54.5 µM (active) | 4.3% (inactive) and -2.32% (inactive) |  |  |  |  |  | 
CC(C)=CC1C(C(=O)OCc2cccc(Oc3ccccc3)c2)C1(C)C (stereo not given) | inactive | inactive | inactive | inactive | inactive |  |  |  |  |  |  |  | 
C#CCOC(C(=O)OCCN(C)C)(c1ccccc1)c1ccccc1 | inactive | inactive | inactive | inactive | inactive |  |  |  |  |  |  |  | 
Oc1ccc(Cl)cc1Cc1ccccc1 | inactive | inactive and 44.7 µM (active) | inactive | inactive | inactive | 54.5 µM (active) and 42.2 µM (active) | -3.88% (inactive) and -4.49% (inactive) | -0.62% (inactive) and 0.873% (inactive) |  |  |  |  | 
